# JMJD2A Tudor: qHTS Assay for Inhibitors of JMJD2A-Tudor Domain. AID 504339, 2011. AlphaScreen JMJD2A-Tudor / H3K4me3 peptide binding. Potency, µM (highest dose often 114 µM), inactives show at the highest dose activity change, negative = inhibition, usual class: inhibitors. Lysine-specific demethylase 4A (Homo sapiens), O75164. hit rate 4.4% among 390,000; also: potency is read from the fitted curve at half-maximal effect; % is scaled to controls: 0 for no effect and ±100 for the full control effect; nearly all actives have a fitted effect of over 50% in size
# Six1-Eya2 inh: qHTS Assay for Inhibitors of the Six1/Eya2 Interaction. AlphaScreen GST-Six1/His-Eya2 binding, biochemical; active compounds read low. AID 651725, 2012. Homeobox protein SIX1 (Homo sapiens) + Protein phosphatase EYA2 (Homo sapiens), …. activity change, % (concentration not given with the values). hit rate 0.56% among 360,000; in the data active = activity change below about -65%; inconclusive = mostly about -30% to -63%; also: % is scaled to controls: 0 for no effect and ±100 for the full control effect
#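 AlphaScreen with GST-Six1 and His-Eya2 (5X mix: 250 nM and 500 nM), glutathione donor and nickel acceptor beads; buffer 50 mM Tris pH 8.0, 300 mM NaCl, 1 mM TCEP; 1 h at 37 C in the dark.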
# BAZ2B inh: qHTS Assay for Inhibitors of BAZ2B. Bromodomain adjacent to zinc finger domain protein 2B (Homo sapiens), Q9UIF8. AlphaScreen BAZ2B-H3K14Ac peptide displacement. Potency, µM (doses to about 114 µM), without a hit: at the highest dose activity change, negative = inhibition, hits mostly inhibitors. hit rate 4.4% among 360,000. AID 504333, 2011; also: potency is read from the fitted curve at half-maximal effect; % is scaled to controls: 0 for no effect and ±100 for the full control effect; nearly all actives have a fitted effect of over 60% in size
#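 Compounds, titrated to a top concentration of 110 uM, were incubated 30 min at room temperature with preformed BAZ2B/acetyl-K14 H3 peptide complex (50 nM each). Proximity signal was measured by AlphaScreen after 20 min with beads.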
# CtBP-E1A inh: qHTS Assay for Inhibitors of the CtBP/E1A Interaction | AlphaScreen GST-E1A/His-CtBP binding, 1536-well; active compounds read low | activity change, % (concentration not given with the values) | hit rate 0.49% among 340,000 | CtBP / adenovirus E1A interaction (AlphaScreen); in the data active = activity change below about -65%; inconclusive = mostly about -30% to -63%; also: % is scaled to controls: 0 for no effect and ±100 for the full control effect
#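 GST-E1A and His-tagged CtBP (125 nM each as 5X stock) were preincubated with pin-transferred compound for 2 h at 37 °C in the dark, then glutathione donor and nickel acceptor beads were added for 1 h before AlphaScreen reading.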
# G9a inh: qHTS Assay for Inhibitors of Histone Lysine Methyltransferase G9a; Histone-lysine N-methyltransferase EHMT2 (Homo sapiens), Q96KQ7; G9a H3K9 monomethylation, AlphaScreen, 2 h; Potency, µM (titrated, usually from 102 µM), for inactives: at the highest dose activity, negative = inhibition, hits mostly inhibitors; hit rate 8.8% among 350,000; AID 504332, 2011; also: potency is read from the fitted curve at half-maximal effect; % is scaled to controls: 0 for no effect and ±100 for the full control effect; nearly all actives have a fitted effect of over 75% in size
# Target sequence (Q96KQ7 913-1193 limits assumed): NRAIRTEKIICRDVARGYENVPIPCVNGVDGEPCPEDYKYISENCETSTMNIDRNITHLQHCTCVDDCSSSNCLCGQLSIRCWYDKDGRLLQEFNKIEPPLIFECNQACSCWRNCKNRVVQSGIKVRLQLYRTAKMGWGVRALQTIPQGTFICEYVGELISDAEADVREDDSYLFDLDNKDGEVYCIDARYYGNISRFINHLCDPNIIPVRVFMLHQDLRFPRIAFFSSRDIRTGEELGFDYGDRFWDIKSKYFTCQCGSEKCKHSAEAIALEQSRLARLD
#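 Readings reflect AlphaScreen signal from monomethyl-H3K9 antibody detection. HMT at 20 nM; substrate b-H3K9 500 nM; cofactor SAM 20 uM; 2 h RT reaction; compounds tested as titrations in qHTS with 15 min preincubation.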
# HP1b chromo inh: HTS for Inhibitors of HP1-beta Chromodomain Interactions with Methylated Histone Tails. hit rate 0.56% among 390,000. AlphaScreen HP1-beta / biotin-H3K9me3 peptide binding. Potency, µM (doses to about 114 µM), for inactives: at the highest dose activity change, negative = inhibition, actives largely listed as inhibitors; also: potency is read from the fitted curve at half-maximal effect; nearly all actives have a fitted effect of over 70% in size
# Target sequence (P83916 whole entry, looked up): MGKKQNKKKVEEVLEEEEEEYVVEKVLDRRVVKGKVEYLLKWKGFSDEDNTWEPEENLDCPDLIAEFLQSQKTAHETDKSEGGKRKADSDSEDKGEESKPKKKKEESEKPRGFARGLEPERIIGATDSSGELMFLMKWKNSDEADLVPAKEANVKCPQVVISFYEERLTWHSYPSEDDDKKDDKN
#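 Compound inhibition of the preformed complex between 50 nM HP1-beta and 50 nM biotinylated H3K9me3 peptide was read by AlphaScreen. Buffer was PBS pH 7.4 with 0.01% Tween-20. Incubations ran 30 min at room temperature, with 10 ug/mL donor/acceptor beads.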
# Starred values were filed as active, the others as inactive; ? = inconclusive; . = no result shown; ! = a repeat was not active; [ ] = another dose, or the depositor's remark. Rows were chosen to be rich in hits. Some 10% of all compounds tested hit in one or more screens of this group. Unless noted, calls follow the shape of the dose curve; as a rule, active = well fitted inhibition curve with a large enough effect; inconclusive = small, poorly fitted or top-dose-only effect; inactive = no such curve, though single readings can be large or run the other way.
SMILES,JMJD2A Tudor,Six1-Eya2 inh,BAZ2B inh,CtBP-E1A inh,G9a inh,HP1b chromo inh
CCOC(=O)CSc1nc2c(sc3cccc(F)c32)c(=O)n1Cc1ccc(OC)cc1,-18.7%,.,2.1%,.,16.2%[59 µM],25.2%
Cc1cccc(C)c1OCCCn1ccnc1,25.1µM*,-1.4,?,.,.,?
CC(=O)Nc1ccc2c(c1)C(=O)c1ccccc1C2=O,-15.1%,?,-27.8%,?,-32.8%[59 µM],8.0%
Cc1ccc(NC(=O)c2ccc(C)c(S(=O)(=O)N3CCCCCC3)c2)cc1,-3.8%,.,4.7%,.,9.0%[59 µM],37.6%
Cc1ccc(NC(=O)C(Cc2ccccc2)n2cccc2)cc1 (stereo not drawn),-11.0%,-16.1,-38.0%,-10.9,7.9%,5.5%
Cc1ccc(C)c(N2CCN(C3(c4ccccc4)C(=O)c4ccccc4C3=O)CC2)c1,?,.,6.31µM*,.,7.08µM*,-23.7%
Cc1nn(CC(=O)Nc2ccc3c(c2)CCC3)c(C)c1[N+](=O)[O-],-6.8%,4.1,-5.6%,4.4,26.8%[12.7 µM],27.5%
COc1ccc(C(CC(=O)O)NC(=O)c2cc3ccccc3oc2=O)cc1OC (stereo not drawn),-0.4%,.,-24.1%,.,-3.1%[59 µM],38.3%
CCc1nc(SCC(=O)Nc2ccc(C(=O)O)cc2)n[nH]1,-14.5%,26.9,-4.1%,24.4,44.7µM*,91.8%
Cc1ccccc1OC(C)C(=O)NCCCN1CCOCC1 (stereo not drawn),1.1%,1.0,-4.1%,1.6,7.5%,17.0%
COc1ccccc1N(O)C1CC(=O)N(c2ccc(Br)cc2)C1=O (stereo not drawn),25.1µM*,-10.4,?,-9.4,?,?
O=C(CSc1nnc(-c2ccco2)c(-c2ccco2)n1)c1ccccc1,44.7µM*,?,-1.3%,-23.5,6.7%,?
Cc1ccc(CNC(=O)c2ccc(-n3cccc3)cc2)cc1,39.8µM*,?,25.1µM*,5.6,?,22.4µM*
CCCC(=O)Nc1nc(C)c(-c2csc(Nc3ccccc3OC)n2)s1,?,-15.8,?,.,?,-11.4%
O=C(CN1C(=O)C2CC=CCC2C1=O)Nc1ccccc1N1CCCC1 (stereo not drawn),-7.6%,21.1,-4.5%,3.0,50.1µM*,26.6%
C=CCc1cccc2cc(C(=O)Nc3ccc(F)cc3)c(=O)oc12,-20.1%,6.5,-10.5%,0.1,1.9%[59 µM],9.2%
O=C(Nc1nnc(S(=O)(=O)N2CCCC2)s1)c1ccccc1Br,?,-7.7,7.08µM*!,-1.3,?,52.2%
Cc1ccc(-c2cc(C(=O)O)c3cc(Br)ccc3n2)s1,-18.1%,2.1,?,0.0,39.8µM*!,15.1%
O=c1[nH]c2ccc(S(=O)(=O)N3CCN(c4ccccc4F)CC3)cc2s1,-16.4%,-3.4,-29.2%,-1.7,14.1µM*,30.6%
O=C(CCNc1cccc(F)c1)c1cccc([N+](=O)[O-])c1,?,?,35.5µM*,-2.4,7.08µM*,-38.1%
CCOC(=O)c1c(C)[nH]c(N=Nc2cccc(OC)c2)c1C,28.2µM*,-4.2,22.4µM*,0.0,31.6µM*,50.1µM*
CC1CCCN(S(=O)(=O)c2ccc(C(=O)Nc3nnc(-c4ccccn4)o3)cc2)C1 (stereo not drawn),-11.0%,-0.5,?,.,-43.9%,11.4%
COc1cccc(-c2nc(SCC(=O)Nc3ccc4c(c3)OCCO4)c(-c3ccccc3)[nH]2)c1,?,.,-33.3%,.,?,17.1%
COc1ccccc1-c1nn(CCC(=O)Nc2ccc(C)cc2)c2nc(C)cc(C)c12,-21.1%,.,-4.3%,.,6.3%[59 µM],18.4%
O=C(Nc1ccc(F)cc1F)c1cc2nc(-c3ccco3)cc(C(F)(F)Cl)n2n1,-18.3%,.,3.6%,.,24.2%[59 µM],44.2%
O=[N+]([O-])c1cccc(Cl)c1CSc1ccccn1,-4.9%,-4.2,?,0.5,44.7µM*,50.3%
Clc1ccc(C2=Nn3c(Cn4nnc5ccccc54)nnc3SC2)cc1,79.4µM*,-4.3,?,-3.6,.,?

# Source: PubChem BioAssay (National Center for Advancing Translational Sciences (NCATS))
